Measured values published in PubChem BioAssay (Tox21).
The source made the active and inactive calls. Entries that show only a call come without a potency. The call rests on the fitted dose curve; in most records, active means well fitted curve in the direction sought with a large enough effect in the repeat runs; inconclusive means weak or mixed curves; inactive means flat fitted curve, though single readings scatter.

experiment: qHTS assay to test for compound auto fluorescence at 460 nm (blue) in HEK293 cell free culture (AID 720681); conditions: cell-free medium, autofluorescence 405/460 nm (blue); series mostly up to 91.3 µM
In short: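 Compounds were added to cell-free DMEM with 10% FBS and fluorescence read directly. The blue channel used 405 nm excitation and 460 nm emission, with triamterene as the reference fluorophore.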

SMILES | fluorescence, % of fluorescent control | Potency
O=C1C(=O)c2ccccc2C(O)=C1C1CCC(c2ccc(Cl)cc2)CC1 (stereo not drawn) | -0.0599% [at 18.6 µM] (inactive) | 
COc1ccccc1N1CCN(CC(O)COc2cccc3ccccc23)CC1 (stereo not drawn) |  | inactive
CN1CC(=O)N2[C@H](c3ccc4c(c3)OCO4)c3[nH]c4ccccc4c3C[C@@H]2C1=O |  | inactive
O=C1c2ccccc2C(=O)C1c1nc2ccccc2c(Br)c1O |  | inactive
N#CCCN(CCO)CCO |  | inactive
CCOC(=O)C1=C(C)NC(C)=C(C(=O)OC)C1c1cccc(Cl)c1Cl (stereo not drawn) |  | inactive
O=[N+]([O-])c1ccc(O/N=C/c2cc(Br)c(O)c(Br)c2)c([N+](=O)[O-])c1 |  | inactive
C/C=C/C=C/C=O |  | inactive
O=c1cc(-c2ccccc2)oc2ccc3ccccc3c12 |  | inactive
Nc1nc2ccc([N+](=O)[O-])cc2s1 |  | inactive
CCC(C)COC(C)=O (stereo not drawn) |  | inactive
CCOC(=O)OC(C)OC(=O)[C@@H]1N2C(=O)[C@@H](NC(=O)[C@H](N)c3ccccc3)[C@H]2SC1(C)C (stereo partly drawn) | 0.602% [at 18.6 µM] (inactive) | 
Brc1cc(Br)c(Oc2cc(Br)c(Br)cc2Br)cc1Br |  | inactive
C[C@@H]1CN(CCCn2c3ccccc3c3ccccc32)C[C@H](C)N1 |  | inactive
O=C1Cc2ccccc2N1c1c(Cl)cccc1Cl |  | inactive
Cc1cc(O)ccc1O |  | inactive
CC1(C)[C@H](C(=O)O)N2C(=O)C[C@H]2S1(=O)=O |  | inactive
Cc1cc(=O)c2c(O)c3c(O)cc(=O)c4c3c3c(cc(O)c1c23)C(C)(C)C=4O |  | inactive
CCCCC(CC)COP(=O)(O)O (stereo not drawn) |  | inactive

SMILES | fluorescence, % of fluorescent control | Potency
c1ccc2sc(SN(C3CCCCC3)C3CCCCC3)nc2c1 |  | inactive
CCCCCCCCOc1ccc(C(=O)O)cc1 |  | inactive
C[C@H]1c2cccc(O)c2C(O)=C2C(=O)[C@]3(O)C(O)=C(C(N)=O)C(=O)[C@@H](N(C)C)[C@@H]3[C@@H](O)[C@@H]21 |  | inactive
CCCC(C(=O)OCCN(CC)CC)(c1ccccc1)c1ccccc1 |  | inactive
O=C(CCCN1CC=C(n2c(=O)[nH]c3ccccc32)CC1)c1ccc(F)cc1 |  | inactive
C=CCc1ccccc1OCC(O)CNC(C)C (stereo not drawn) |  | inactive
CN(C)CCC=C1c2ccccc2C=Cc2ccccc21 |  | inactive
N#CCc1ccc(Cl)cc1Cl |  | inactive
O=C(/C=C/c1ccccc1)OCCc1ccccc1 |  | inactive
CC(C)(c1ccccc1)c1ccccc1 |  | inactive
CCOc1ccc(Cc2nccc3cc(OCC)c(OCC)cc23)cc1OCC | 0.019% [at 18.6 µM] (inactive) | 
CCCCCCCCC(CCCCCC)C(=O)O (stereo not drawn) |  | inactive
Oc1c(I)cc(I)c2cccnc12 |  | inactive
CC(=O)NC1(c2cccc(F)c2)CCN(CC[C@@]2(c3ccc(Cl)c(Cl)c3)CN(c3ccccc3)C(=O)CO2)CC1 |  | inactive
CN1C(=O)c2ccccc2C1=O |  | inactive
CC(=O)Oc1ccc([N+](=O)[O-])cc1CCl |  | inactive
C=C(C)C(=O)OCCOCCOC(=O)C(=C)C |  | inactive
CC(=O)N/N=C/c1ccc([N+](=O)[O-])o1 |  | inactive
CC1(C)O[C@@H]2C[C@H]3[C@@H]4C[C@H](F)C5=CC(=O)C=C[C@]5(C)[C@H]4[C@@H](O)C[C@]3(C)[C@]2(C(=O)CO)O1 | -0.131% [at 18.6 µM] (inactive) | 
